Data taken from PubChem BioAssay (Tox21).
“And” between values parts separate entries of the source, which are not always exact repeats. Equal values may be shown once. Results filed as inconclusive are left out. Entries that show only a call come without a potency. The source made the active and inactive calls. The call rests on the fitted dose curve; in most records, active means well fitted inhibition curve with a large enough effect in the signal ratio in the repeat runs (not every such curve was filed as active); inconclusive means weak or mixed curves, or effect the other way; inactive means no such curve, though single readings can be large or run the other way; the % refers to the signal ratio.

molecular target: Estrogen receptor beta (Homo sapiens) (UniProt Q92731); test: qHTS assay to identify small molecule antagonists of the estrogen receptor beta (ER-beta) signaling pathway (AID 1259378); details: ER-beta-UAS-bla HEK293T, beta-lactamase FRET ratio, 16 h; series mostly up to 92.4 µM
Sequence (Q92731 whole entry, looked up): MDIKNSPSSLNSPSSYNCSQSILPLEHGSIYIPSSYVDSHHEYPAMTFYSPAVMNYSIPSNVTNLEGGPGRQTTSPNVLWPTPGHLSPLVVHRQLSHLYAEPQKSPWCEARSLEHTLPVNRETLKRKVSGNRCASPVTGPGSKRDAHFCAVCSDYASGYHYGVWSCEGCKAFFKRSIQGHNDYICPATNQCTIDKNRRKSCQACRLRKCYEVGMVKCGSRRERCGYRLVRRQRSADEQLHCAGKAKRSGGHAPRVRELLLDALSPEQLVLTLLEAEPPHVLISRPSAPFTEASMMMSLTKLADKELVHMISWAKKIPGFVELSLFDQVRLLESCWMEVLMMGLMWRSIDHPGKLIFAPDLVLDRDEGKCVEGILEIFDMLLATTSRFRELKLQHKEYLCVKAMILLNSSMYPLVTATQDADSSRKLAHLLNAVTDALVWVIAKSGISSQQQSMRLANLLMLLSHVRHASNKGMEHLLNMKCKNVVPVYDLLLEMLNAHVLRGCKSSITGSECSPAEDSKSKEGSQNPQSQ
From the text: National Center for Advancing Translational Sciences [NCATS]
NIH Chemical Genomics Center [NCGC]
U.S. Environmental Protection Agency [EPA]
National Institutes of Environmental Health Sciences [NIEHS]
National Toxicology Program [NTP]
U.S. Food and Drug Administration [FDA]
Estrogen receptor (ER), a nuclear hormone receptor, plays an important role in development, metabolic homeostasis and reproduction. Two subtypes of ER, ER-alpha and ER-beta, have similar expression patterns with some uniqueness in both types. Endocrine disrupting chemicals (EDCs) and their interactions with steroid hormone receptors like ER causes disruption of normal endocrine function. To identify the compounds that inhibit ER signaling, an ER-beta-UAS-bla GripTite cell line (Life Technologies, Madison, WI, USA) containing a beta-lactamase reporter gene under the control of an UAS response element was used to screen Tox21 10K compound library.
Tox21 Assay Protocol Summary:
ER-beta-UAS-bla HEK293T cells were dispensed at 2,000 cells/4 uL of assay medium containing 2% charcoal stripped FBS per well into black wall/clear-bottom 1536-well plates using a Multidrop Combi (ThermoFisher Scientific, Waltham, MA) dispenser. After the assay plates were incubated at a 37C and 5% CO2 for 6 hr, 23 nL of compounds dissolved in DMSO, positive controls or DMSO only was transferred to the assay plate by a Pintool station (Kalypsys, San Diego, CA), followed by addition of 1 uL (1nM as final concentration) of 17-beta-estradiol (E2) in assay medium using a BioRAPTR FRD (Flying Reagent Dispenser, Aurora Discovery, San Diego, CA). The plates were incubated at 37C and 5% CO2 for 16 hr. Then 1 uL of LiveBLAzerTM B/G FRET substrate was added using a Flying Reagent Dispenser, the plates were incubated at room temperature for 2 hours, and fluorescence intensity was measured by an Envision plate reader (PerkinElmer, Shelton, CT).
Potency means the concentration at half of the fitted maximal effect.

Structure (SMILES) | Potency
CC(C)CC(C)(O)C#CC(C)(O)CC(C)C (stereo not given) | inactive
Cc1ccc2c(n1)Oc1ccc(C(C)C(=O)OCC(=O)N(C)C)cc1C2 (stereo not given) | inactive
CN(C)CCC=C1c2ccccc2CCc2ccccc21 | 68.6 µM (active)
CN(C)c1nc(N(C)C)nc(N(C)C)n1 | inactive
S=C(NC1CCCCC1)NC1CCCCC1 | 6.11 µM (active)
COC(=O)c1ccccc1 | inactive
C=C(C)C(=O)OCCOC(=O)C(=C)C | inactive
C/C=C/C(=O)O | inactive
CC(=O)C1(C)CC2=C(CCCC2(C)C)CC1C (stereo not given) | inactive
COc1c(Cl)c(Cl)c(Cl)c(Cl)c1Cl | inactive
CCC(C)c1ccccc1O (stereo not given) | inactive
Cn1cnc([N+](=O)[O-])c1Sc1ncnc2nc[nH]c12 | inactive
Oc1ccc(O)cc1 | inactive
c1ccc2cc(Nc3ccc(Nc4ccc5ccccc5c4)cc3)ccc2c1 | inactive
c1cc(-c2ccncc2)ccn1 | inactive
CC(=O)CC/C=C(\C)CCC=C(C)C | inactive
CCCCC(CC)COCC1CO1 (stereo not given) | inactive
CNCCCC12CCC(c3ccccc31)c1ccccc12 | 26.6 µM (active)
Cc1cccc(C(=O)O)c1 | inactive
CCOC(=O)C(C#N)=C(c1ccccc1)c1ccccc1 | 4.33 µM (active) and 5.31 µM (active)

Structure (SMILES) | Potency
CCCCCCCCCCCO | inactive
COc1ccccc1/C=C/C=O | 55.9 µM (active) and 54.5 µM (active)
COc1cc([C@@H]2c3cc4c(cc3[C@H](O)[C@H]3COC(=O)[C@H]23)OCO4)cc(OC)c1OC | inactive
c1ccc2c(c1)Oc1ccccc1S2 | inactive
CCCCCCCCCC(=O)OC | inactive
Cc1[nH]c(=O)c(C#N)cc1-c1ccncc1 | inactive
O=P(O)(O)O | inactive
O=C(c1ccccc1)c1ccccc1O | inactive
Cc1cccc(N(C)C(=S)Oc2ccc3ccccc3c2)c1 | inactive
COC(C)COC(C)COC(C)CO (stereo not given) | inactive
CC1=CC2C3CC(C=C3C)C2C1 (stereo not given) | inactive
CC(C)=CCCC(C)CCO (stereo not given) | inactive
O=C(/C=C/c1ccccc1)OCc1ccccc1 | inactive
CCCCc1oc2ccccc2c1C(=O)c1cc(I)c(OCCN(CC)CC)c(I)c1 | 21.9 µM (active) and 26.6 µM (active)
O=c1oc(=O)c2cc3c(=O)oc(=O)c3cc12 | inactive
C[C@]12CC[C@H]3[C@@H](CCC4=CC(=O)CC[C@@]43C)[C@@H]1CC[C@@H]2C(=O)CO | inactive
COc1cccc2c1C(=O)c1c(O)c3c(c(O)c1C2=O)C[C@@](O)(C(=O)CO)C[C@@H]3O[C@H]1C[C@H](N)[C@H](O)[C@H](C)O1 | 1.93 µM (active) and 11.9 µM (active)
Cc1ncc[nH]1 | inactive
NC=O | inactive
CCCCC/C=C/C=C/C=O | inactive
